The source of these data is PubChem BioAssay (NCATS).

“And” between values parts separate entries of the source, which are not always exact repeats. Identical values can stand only once. Records with an inconclusive call do not appear. The source made the active and inactive calls. Calls come from the whole dose curve; as a rule, active = well fitted curve in the direction sought with a large enough effect; inconclusive = small, poorly fitted or top-dose-only effect, or another doubt; inactive = no such curve, though single readings can be large; an effect the other way counts as inactive or inconclusive.

The nature of assay [1]: qHTS of pediatric cancer cell lines to identify multiple opportunities for drug repurposing: Primary screen for RD cells (AID 1347104). Note: nearly all actives have a fitted effect of over 55% in size. Note: potency is the fitted concentration of half-maximal effect. In short, it runs like this: (§1)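 Primary screen of approved and investigational compounds on cells in growth media at 37 degrees C, 5% CO2. MIPE set at 11-point and NPC set at 8-point dilutions; viability scored by ATP-based luminescence at 48 hours.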
A general note: qHTS replaces the single test concentration by a dilution series.

A short description of assay [2]: qHTS of pediatric cancer cell lines to identify multiple opportunities for drug repurposing: Primary screen for MG 63 (6-TG R) cells (AID 1347105). Note: nearly all actives have a fitted effect of over 50% in size. Note: potency is the fitted concentration of half-maximal effect. Put shortly: as §1
The nature of assay [3]: qHTS of pediatric cancer cell lines to identify multiple opportunities for drug repurposing: Primary screen for control Hh wild type fibroblast cells (AID 1347106).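 Note: series mostly up to about 46 µM; a drop in luminescence marks cytotoxicity and a rise apparent proliferation; nearly all actives have a fitted effect of over 55% in size.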 In short, it runs like this:
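Cells (500-1,000/well) in growth media were settled 5 h at 37 degrees C, then given compounds for 48 h. Viability was read as CellTiter-Glo luminescence. Primary runs used MIPE at 11 points (0.78 nM-46 µM) and NPC at 8 points (0.59 nM-46 µM); follow-ups used 11 points.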

A short description of assay [4]: qHTS of pediatric cancer cell lines to identify multiple opportunities for drug repurposing: Primary screen for Rh30 cells (AID 1347107). Note: series mostly up to about 46 µM; nearly all actives have a fitted effect of over 75% in size. In short, it runs like this: (§2)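 Viability after 48 h compound treatment at 37C, 500-1,000 cells/well, read as ATP luminescence with CellTiter-Glo. Primary screens used 11-point (MIPE, 0.78 nM-46 µM) or 8-point (NPC, 0.59 nM-46 µM) final concentrations; follow-up screens used 11-point dilutions.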

Assay [5] can be described thus: qHTS of pediatric cancer cell lines to identify multiple opportunities for drug repurposing: Primary screen for Rh41 cells (AID 1347108). Note: nearly all actives have a fitted effect of over 70% in size. Note: potency is the fitted concentration of half-maximal effect. In short, it runs like this:
as §1

A short description of assay [6]: qHTS of pediatric cancer cell lines to identify multiple opportunities for drug repurposing: Confirmatory screen for BT-12 cells (AID 1347112). Note: nearly all actives have a fitted effect of over 55% in size. Put shortly:
as §2

Assay [7] is described as follows: qHTS of pediatric cancer cell lines to identify multiple opportunities for drug repurposing: Confirmatory screen for LAN-5 cells (AID 1347113). Note: nearly all actives have a fitted effect of over 65% in size. Note: potency is the fitted concentration of half-maximal effect. Put shortly:
as §2

A short description of assay [8]: qHTS of pediatric cancer cell lines to identify multiple opportunities for drug repurposing: Confirmatory screen for DAOY cells (AID 1347114). Note: nearly all actives have a fitted effect of over 65% in size. In short, it runs like this: (§3)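 Viability measured as metabolically active cells via CellTiter-Glo luminescence following 48 hours of compound exposure, 11-point dilutions in confirmatory testing. 500-1,000 cells/well plated 5 hours before dosing; controls were DMSO and 2.3 µM bortezomib.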

The nature of assay [9]: qHTS of pediatric cancer cell lines to identify multiple opportunities for drug repurposing: Confirmatory screen for NB-EBc1 cells (AID 1347115). Note: nearly all actives have a fitted effect of over 45% in size. Put shortly: as §2
Assay [10] can be described thus: qHTS of pediatric cancer cell lines to identify multiple opportunities for drug repurposing: Confirmatory screen for SJ-GBM2 cells (AID 1347116). Note: nearly all actives have a fitted effect of over 60% in size. In short, it runs like this:
as §3

Assay [11] in a line: qHTS of pediatric cancer cell lines to identify multiple opportunities for drug repurposing: Confirmatory screen for MG 63 (6-TG R) cells (AID 1347119). Note: nearly all actives have a fitted effect of over 55% in size. Note: potency is the fitted concentration of half-maximal effect. In short, it runs like this:
as §2

Assay [12] is described as follows: qHTS of pediatric cancer cell lines to identify multiple opportunities for drug repurposing: Confirmatory screen for control Hh wild type fibroblast cells (AID 1347121). Note: nearly all actives have a fitted effect of over 70% in size. Put shortly:
as §2

Assay [13] is described as follows: qHTS of pediatric cancer cell lines to identify multiple opportunities for drug repurposing: Confirmatory screen for RD cells (AID 1347124).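 Note: cells exposed to compound for 48 h before viability readout; nearly all actives have a fitted effect of over 65% in size.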 In short, it runs like this:
as §2

The nature of assay [14]: qHTS of pediatric cancer cell lines to identify multiple opportunities for drug repurposing: Confirmatory screen for Rh18 cells (AID 1347125). Note: nearly all actives have a fitted effect of over 55% in size. Put shortly: as §2
Assay [15] can be described thus: qHTS of pediatric cancer cell lines to identify multiple opportunities for drug repurposing: Confirmatory screen for Rh30 cells (AID 1347126). Note: nearly all actives have a fitted effect of over 55% in size. Note: potency is the fitted concentration of half-maximal effect. In short, it runs like this:
as §2

Assay [16] in a line: qHTS of pediatric cancer cell lines to identify multiple opportunities for drug repurposing: Confirmatory screen for TC32 cells (AID 1347118). Note: nearly all actives have a fitted effect of over 65% in size. Note: potency is the fitted concentration of half-maximal effect. Put shortly:
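Luminescent CellTiter-Glo read-out of metabolically active TC32 cells after 48 h compound exposure. Primary: MIPE 11-point, 0.78 nM–46 µM; NPC 8-point, 0.59 nM–46 µM. Confirmatory: 11-point dilutions.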

Assay [17] in a line: qHTS of pediatric cancer cell lines to identify multiple opportunities for drug repurposing: Confirmatory screen for NB1643 cells (AID 1347109). Note: nearly all actives have a fitted effect of over 45% in size. Put shortly: as §2
Assay [18] in a line: qHTS of pediatric cancer cell lines to identify multiple opportunities for drug repurposing: Confirmatory screen for U-2 OS cells (AID 1347122). Note: nearly all actives have a fitted effect of over 65% in size. Note: potency is the fitted concentration of half-maximal effect. In short, it runs like this: as §2
Assay [19] in a line: qHTS of pediatric cancer cell lines to identify multiple opportunities for drug repurposing: Confirmatory screen for Rh41 cells (AID 1347123). Note: nearly all actives have a fitted effect of over 60% in size. Note: potency is the fitted concentration of half-maximal effect. In short, it runs like this:
as §2

The nature of assay [20]: qHTS of pediatric cancer cell lines to identify multiple opportunities for drug repurposing: Confirmatory screen for SK-N-MC cells (AID 1347111).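 Note: cells exposed to compound for 48 h before the readout; nearly all actives have a fitted effect of over 70% in size.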 Note: potency is the fitted concentration of half-maximal effect. Put shortly: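 SK-N-MC cells at 500-1,000 cells/well in growth media were pre-incubated 5 h, then exposed to compounds at 11-point dilutions for 48 h at 37 degrees C, 5% CO2. Viability was read as CellTiter-Glo luminescence.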

In the case of `O=C1[C@H](Cc2ccc(O)cc2)N2C(=O)CCN(C(=O)NCc3ccccc3)[C@H]2CN1Cc1cccc2ccccc12`, the Potency in assay [1] is 10.5 µM (active); in assay [2], 3720 nM (active).

For the compound `Cc1cc(Nc2nc(N[C@@H](C)c3ncc(F)cn3)ncc2Cl)n[nH]1`, the Potency is 16.6 µM (active) in assay [1], 11800 nM (active) in assay [2] and 9.35 µM (active) in assay [5]. Also, the Potency result in assay [3] and in [4] was “inactive” in each case.

For the compound `CC1(C)CNc2cc(NC(=O)c3cccnc3NCc3ccncc3)ccc21`, the Potency result in [1], in assay [3] and in assay [4] was “inactive” each time.

`O=c1n(CCCN2CCN(c3cccc(Cl)c3)CC2)nc2ccccn12`: the Potency result in [1], in [2], in [3] and in assay [5] was “inactive” in each case.

Take `OC(CN1CCC(Cc2ccc(F)cc2)CC1)c1ccc(Cl)cc1` (configuration not stated): the Potency result in assay [1], in [2], in assay [3], in assay [4], in assay [5] and in assay [6] was “inactive” in each case. Also, the Potency result in [7], in assay [8], in assay [9], in [10], in assay [11] and in assay [12] was “inactive” each time. The Potency entry in assay [13], in assay [14] and in [15] was “inactive” each time.

For the compound `CCOC(=O)N1CCC(=C2c3ccc(Cl)cc3CCc3cccnc32)CC1`, the Potency in assay [1] is 29.9 µM (active); in assay [2] it was 13300 nM (active); in assay [5], 23.5 µM (active) and 23.7 µM (active). In addition, the Potency entry in assay [3] is “inactive”.

For `Oc1ccc(C2CNCCc3c2cc(O)c(O)c3Cl)cc1` (configuration not stated), the Potency result in assay [1], in assay [2], in assay [3] and in [5] was “inactive” each time.

On to `Cn1cnc([N+](=O)[O-])c1Sc1ncnc2nc[nH]c12`, for which the Potency entry in [1], in assay [2], in assay [3], in assay [4], in [6] and in assay [12] was “inactive” throughout. Moreover, in assay [13], the Potency result was “inactive”. In addition, in assay [16], the Potency was 1340 nM (active).

On to `CCN(CC)CCCC(C)Nc1ccnc2cc(Cl)ccc12` (configuration not stated), for which the Potency in assay [1] was 13 µM (active) and 6.62 µM (active); in assay [2], 11800 nM (active). The Potency entry in assay [3], in [4], in assay [5], in [17], in [6] and in [7] was “inactive” each time. Besides, the Potency result in assay [8], in [9], in assay [16], in [12], in assay [18] and in assay [19] was “inactive” in each case. Besides, the Potency result in assay [13], in [14] and in [15] was “inactive” throughout.

As for `COc1ccc(-c2ccc3c(N4CCOC[C@H]4C)nc(N4CCOC[C@H]4C)nc3n2)cc1CO`, the Potency in [1] was 0.0372 µM (active); in assay [2], 18.7 nM (active); in assay [5], 0.0418 µM (active); in assay [20], 827 nM (active); in [7], 293 nM (active); in assay [16], 208 nM (active). Further, the Potency is 92.8 nM (active) in [11], 329 nM (active) in assay [18], 233 nM (active) in assay [19] and 185 nM (active) in [15]. In addition, the Potency entry in assay [4] is “inactive”.

Consider `CCCC(CCC)C(=O)O`, for which the Potency result in assay [1], in assay [2], in assay [3] and in assay [5] was “inactive” each time.

Take `Cc1c(C)c2c(c(C)c1O)CCC(C)(COc1ccc(CC3SC(=O)NC3=O)cc1)O2` (configuration not stated): the Potency result in [1], in assay [2], in [3], in assay [4], in assay [5] and in assay [17] was “inactive” in each case. In addition, the Potency result in [20], in assay [6], in [7], in [9], in [10] and in assay [16] was “inactive” in each case. In addition, the Potency entry in assay [12], in assay [19], in [13] and in assay [15] was “inactive” each time.

For `COc1cc(Oc2ccnc3cc(OC)c(OC)cc23)ccc1NC(=O)NC(C)c1nccs1` (configuration not stated), the Potency result in [1] and in assay [3] was “inactive” in each case.

With `CCc1ccc(CCOc2ccc(CC3SC(=O)NC3=O)cc2)nc1` (configuration not stated), the Potency result in [1], in assay [2], in [3] and in assay [5] was “inactive” throughout.

For the compound `CCn1c(-c2nonc2N)nc2c(C#CC(C)(C)O)ncc(OC[C@H]3CCCNC3)c21`, the Potency in assay [1] is 23.5 µM (active). Moreover, the Potency entry in assay [3] is “inactive”.

Turning to `O=NN(CCCl)C(=O)NCCCl`, the Potency result in assay [1], in [2], in assay [3], in [4], in assay [5] and in [17] was “inactive” in each case. Also, the Potency result in [6], in [7], in assay [8], in assay [10], in assay [12] and in assay [18] was “inactive” in each case. Moreover, the Potency result in assay [19], in assay [13], in assay [14] and in assay [15] was “inactive” each time. Also, the Potency in assay [11] was 20800 nM (active).

Turning to `Cn1cc(-c2ccc3nnc(C(F)(F)c4ccc5ncccc5c4)n3n2)cn1`, the Potency entry in assay [1] and in [3] was “inactive” each time.

Regarding `O=C1CCC(N2C(=O)c3ccccc3C2=O)C(=O)N1` (configuration not stated), the Potency result in assay [1], in [2], in assay [3] and in assay [5] was “inactive” throughout.

Regarding `CCOc1cc(C=C2C(=O)N(c3ccccc3)N=C2C)cc(Cl)c1OCC(=O)OC`, the Potency result in assay [1], in [3] and in assay [4] was “inactive” each time.

Take `Nc1nc2ccc(OC(F)(F)F)cc2s1`: the Potency result in assay [1], in [2], in [3], in assay [5], in assay [20] and in assay [6] was “inactive” each time. The Potency entry in assay [9], in assay [10], in assay [16], in assay [12], in assay [19] and in [13] was “inactive” throughout. Also, the Potency result in assay [14] and in assay [15] was “inactive” in each case. Besides, the Potency in assay [11] is 18500 nM (active).
